Measurements published in PMC7862700, “An all-to-all approach to the identification of sequence-specific readers for epigenetic DNA modifications on cytosine”.

How the values were obtained:
Assay in all cases: DAPPL (digital affinity profiling via proximity ligation, sequencing); 10 mM Tris-HCl pH 7.5, 50 mM NaCl, 1 mM DTT, 4% glycerol, room temperature, 30 min; GST-TFs on glutathione beads, 16-mer random dsDNA library, 0.1% formaldehyde crosslink after washing; high values mean tight binding
FLI1 = molecular target: T1, FLI1 (Homo sapiens, UniProt Q01543 1-452); conditions: protein: recombinant; tags: N-terminal GST; dsDNA, one strand shown
T1 sequence: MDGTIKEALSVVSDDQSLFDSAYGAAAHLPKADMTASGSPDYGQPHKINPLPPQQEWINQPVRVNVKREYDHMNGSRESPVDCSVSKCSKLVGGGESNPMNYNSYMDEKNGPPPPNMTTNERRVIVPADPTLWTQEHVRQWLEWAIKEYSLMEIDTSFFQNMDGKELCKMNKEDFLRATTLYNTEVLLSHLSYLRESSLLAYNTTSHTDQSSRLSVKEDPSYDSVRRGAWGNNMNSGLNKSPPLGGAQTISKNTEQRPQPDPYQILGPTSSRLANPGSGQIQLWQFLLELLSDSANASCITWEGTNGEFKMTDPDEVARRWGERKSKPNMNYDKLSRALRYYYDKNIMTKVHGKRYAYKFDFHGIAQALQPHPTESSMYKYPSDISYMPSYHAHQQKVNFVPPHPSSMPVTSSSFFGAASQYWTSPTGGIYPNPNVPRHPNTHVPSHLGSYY
Outline: (§1)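 A tag-only sample was pooled with DNA-barcoded human transcription factors that had been expressed in yeast as GST fusions and captured on glutathione beads. The pools were incubated for 30 min at room temperature with 200 nmole of a random double-stranded 16-mer DNA library in Tris/NaCl/DTT/glycerol buffer, then washed, crosslinked with 0.1% formaldehyde, proximity-ligated (BsaI/T4 ligase, 1 h, 37 °C), PCR-amplified and sequenced on an Illumina NextSeq500. Binding signal is each hexamer's read frequency for a factor divided by its frequency for the tag-only sample.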

ELK1 = molecular target: T2, ELK1 (Homo sapiens, UniProt P19419 1-428); conditions: protein: recombinant; tags: N-terminal GST; dsDNA, one strand shown
T2 sequence: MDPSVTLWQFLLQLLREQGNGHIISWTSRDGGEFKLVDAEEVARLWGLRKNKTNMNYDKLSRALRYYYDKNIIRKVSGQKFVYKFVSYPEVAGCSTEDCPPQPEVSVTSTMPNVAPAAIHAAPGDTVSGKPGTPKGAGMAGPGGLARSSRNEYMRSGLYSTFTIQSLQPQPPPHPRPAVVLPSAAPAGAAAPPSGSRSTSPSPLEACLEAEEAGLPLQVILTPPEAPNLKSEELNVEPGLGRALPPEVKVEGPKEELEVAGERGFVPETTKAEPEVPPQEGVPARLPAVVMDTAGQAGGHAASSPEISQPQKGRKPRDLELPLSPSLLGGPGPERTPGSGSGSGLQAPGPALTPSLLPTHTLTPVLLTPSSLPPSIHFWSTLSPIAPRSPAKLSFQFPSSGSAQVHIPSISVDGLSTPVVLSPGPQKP
Outline: as §1

GABPA = molecular target: T3, GABPA (Homo sapiens, UniProt Q06546 1-454); conditions: protein: recombinant; tags: N-terminal GST; dsDNA, one strand shown
T3 sequence: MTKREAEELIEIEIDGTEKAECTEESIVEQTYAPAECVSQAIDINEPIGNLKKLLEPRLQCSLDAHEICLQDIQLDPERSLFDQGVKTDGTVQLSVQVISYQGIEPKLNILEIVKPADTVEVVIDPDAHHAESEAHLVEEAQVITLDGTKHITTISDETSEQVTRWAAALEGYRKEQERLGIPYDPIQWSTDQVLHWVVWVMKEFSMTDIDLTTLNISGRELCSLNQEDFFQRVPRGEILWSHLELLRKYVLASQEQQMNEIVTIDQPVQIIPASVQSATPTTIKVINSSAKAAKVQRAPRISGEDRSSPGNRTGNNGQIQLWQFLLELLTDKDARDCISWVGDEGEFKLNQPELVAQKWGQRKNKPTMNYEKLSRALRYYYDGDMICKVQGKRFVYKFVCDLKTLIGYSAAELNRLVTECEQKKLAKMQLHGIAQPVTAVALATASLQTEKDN
Outline: as §1

ERG = molecular target: T4, ERG (Homo sapiens, UniProt P11308 1-479); conditions: protein: recombinant; tags: N-terminal GST; dsDNA, one strand shown
T4 sequence: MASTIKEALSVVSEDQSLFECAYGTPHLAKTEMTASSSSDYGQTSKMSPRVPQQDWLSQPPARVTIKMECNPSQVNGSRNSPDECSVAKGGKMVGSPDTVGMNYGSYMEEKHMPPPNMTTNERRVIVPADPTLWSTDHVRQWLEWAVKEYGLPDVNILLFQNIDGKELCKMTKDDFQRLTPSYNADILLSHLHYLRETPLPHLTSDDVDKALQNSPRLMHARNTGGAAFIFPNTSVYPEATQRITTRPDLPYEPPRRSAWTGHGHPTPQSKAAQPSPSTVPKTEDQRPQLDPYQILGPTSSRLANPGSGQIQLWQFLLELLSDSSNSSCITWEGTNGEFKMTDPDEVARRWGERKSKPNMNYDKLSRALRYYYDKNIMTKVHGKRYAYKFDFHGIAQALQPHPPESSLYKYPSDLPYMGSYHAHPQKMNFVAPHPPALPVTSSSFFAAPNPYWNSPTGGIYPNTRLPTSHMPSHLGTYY
Outline: as §1

ELF1 = ELF1 (Homo sapiens, UniProt P32519 1-619); conditions: protein: recombinant; tags: N-terminal GST; dsDNA, one strand shown
Outline: as §1

EHF = molecular target: T5, EHF (Homo sapiens, UniProt Q9NZC4 1-300); conditions: protein: recombinant; tags: N-terminal GST; dsDNA, one strand shown
T5 sequence: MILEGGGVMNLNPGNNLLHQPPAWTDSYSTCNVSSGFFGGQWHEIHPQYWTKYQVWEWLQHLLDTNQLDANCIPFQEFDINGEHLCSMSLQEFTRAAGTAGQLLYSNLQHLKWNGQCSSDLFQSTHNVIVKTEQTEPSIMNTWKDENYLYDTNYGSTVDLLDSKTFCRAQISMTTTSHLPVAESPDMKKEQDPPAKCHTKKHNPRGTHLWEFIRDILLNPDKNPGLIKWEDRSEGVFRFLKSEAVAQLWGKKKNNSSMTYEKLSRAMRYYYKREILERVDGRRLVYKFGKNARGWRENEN
Outline: as §1

SPI1 = SPI1 (Homo sapiens, UniProt P17947 1-270); conditions: protein: recombinant; tags: N-terminal GST; dsDNA, one strand shown
Outline: as §1

SPIB = SPIB (Homo sapiens, UniProt Q01892 1-262); conditions: protein: recombinant; tags: N-terminal GST; dsDNA, one strand shown
Outline: as §1

ELK3 = molecular target: T6, ELK3 (Homo sapiens, UniProt P41970 1-407); conditions: protein: recombinant; tags: N-terminal GST; dsDNA, one strand shown
T6 sequence: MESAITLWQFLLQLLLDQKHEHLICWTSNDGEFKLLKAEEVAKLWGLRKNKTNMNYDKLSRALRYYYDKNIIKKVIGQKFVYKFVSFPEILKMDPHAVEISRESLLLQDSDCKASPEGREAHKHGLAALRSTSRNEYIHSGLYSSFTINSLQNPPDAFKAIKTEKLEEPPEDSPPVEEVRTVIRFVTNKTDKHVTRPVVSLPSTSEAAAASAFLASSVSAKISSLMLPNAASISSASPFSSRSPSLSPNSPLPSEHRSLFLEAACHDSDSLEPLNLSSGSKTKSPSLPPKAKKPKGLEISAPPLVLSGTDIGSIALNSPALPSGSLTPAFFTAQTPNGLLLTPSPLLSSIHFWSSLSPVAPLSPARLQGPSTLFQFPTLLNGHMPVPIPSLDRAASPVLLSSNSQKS
Outline: as §1

FEV = molecular target: T7, FEV (Homo sapiens, UniProt Q99581 1-238); conditions: protein: recombinant; tags: N-terminal GST; dsDNA, one strand shown
T7 sequence: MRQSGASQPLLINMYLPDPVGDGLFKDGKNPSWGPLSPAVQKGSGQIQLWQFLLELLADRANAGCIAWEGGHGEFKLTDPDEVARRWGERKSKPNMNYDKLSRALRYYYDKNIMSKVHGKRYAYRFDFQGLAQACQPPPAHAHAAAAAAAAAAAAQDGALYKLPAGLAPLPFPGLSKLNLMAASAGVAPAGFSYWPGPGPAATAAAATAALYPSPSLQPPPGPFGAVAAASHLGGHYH
Outline: as §1

ETV5 = ETV5 (Homo sapiens, UniProt P41161 1-510); conditions: protein: recombinant; tags: N-terminal GST; dsDNA, one strand shown
Outline: as §1

HSF1 = HSF1 (Homo sapiens, UniProt Q00613 1-529); conditions: protein: recombinant; tags: N-terminal GST; chain copies: 3; dsDNA, one strand shown
Outline: as §1

ELF4 = ELF4 (Homo sapiens, UniProt Q99607 1-663); conditions: protein: recombinant; tags: N-terminal GST; dsDNA, one strand shown
Outline: as §1

ELK4 = molecular target: T8, ELK4 (Homo sapiens, UniProt P28324-2 1-405); conditions: protein: recombinant; tags: N-terminal GST; dsDNA, one strand shown
T8 sequence: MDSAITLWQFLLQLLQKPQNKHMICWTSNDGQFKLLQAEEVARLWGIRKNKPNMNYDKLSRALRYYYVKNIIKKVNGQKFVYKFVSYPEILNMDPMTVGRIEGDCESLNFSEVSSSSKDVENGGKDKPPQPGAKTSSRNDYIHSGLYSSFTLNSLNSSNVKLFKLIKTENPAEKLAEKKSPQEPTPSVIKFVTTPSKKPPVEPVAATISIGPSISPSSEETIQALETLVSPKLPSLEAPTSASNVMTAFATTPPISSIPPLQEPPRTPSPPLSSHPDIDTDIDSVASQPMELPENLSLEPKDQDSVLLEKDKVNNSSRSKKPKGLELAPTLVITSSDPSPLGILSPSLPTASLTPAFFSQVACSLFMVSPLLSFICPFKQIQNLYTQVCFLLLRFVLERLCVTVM
Outline: as §1

ETV2 = molecular target: T9, ETV2 (Homo sapiens, UniProt O00321 1-342); conditions: protein: recombinant; tags: N-terminal GST; dsDNA, one strand shown
T9 sequence: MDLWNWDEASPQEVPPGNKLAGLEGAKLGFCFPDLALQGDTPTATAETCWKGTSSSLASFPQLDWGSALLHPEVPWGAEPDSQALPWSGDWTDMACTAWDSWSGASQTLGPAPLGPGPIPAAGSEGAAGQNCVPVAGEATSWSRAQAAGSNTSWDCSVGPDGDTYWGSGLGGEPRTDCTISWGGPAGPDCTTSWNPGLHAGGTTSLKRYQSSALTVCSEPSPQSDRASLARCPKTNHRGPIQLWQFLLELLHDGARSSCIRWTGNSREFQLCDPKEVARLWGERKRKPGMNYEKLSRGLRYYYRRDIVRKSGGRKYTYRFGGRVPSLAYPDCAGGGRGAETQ
Outline: as §1

ELF3 = molecular target: T10, ELF3 (Homo sapiens, UniProt P78545 1-371); conditions: protein: recombinant; tags: N-terminal GST; dsDNA, one strand shown
T10 sequence: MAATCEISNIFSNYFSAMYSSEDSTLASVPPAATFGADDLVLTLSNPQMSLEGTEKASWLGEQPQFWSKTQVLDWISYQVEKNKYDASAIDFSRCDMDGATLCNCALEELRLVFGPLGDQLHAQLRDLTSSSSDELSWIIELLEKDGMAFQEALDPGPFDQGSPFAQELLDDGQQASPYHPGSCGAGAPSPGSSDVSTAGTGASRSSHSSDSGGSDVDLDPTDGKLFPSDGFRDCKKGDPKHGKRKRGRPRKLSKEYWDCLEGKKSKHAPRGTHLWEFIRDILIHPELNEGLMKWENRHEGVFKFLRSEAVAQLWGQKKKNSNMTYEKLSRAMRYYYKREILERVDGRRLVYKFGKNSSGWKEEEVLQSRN
Outline: as §1

CRX = CRX (Homo sapiens, UniProt O43186 1-299); conditions: protein: recombinant; tags: N-terminal GST; dsDNA, one strand shown
Outline: as §1

ETV1 = ETV1 (Homo sapiens, UniProt P50549 1-477); conditions: protein: recombinant; tags: N-terminal GST; dsDNA, one strand shown
Outline: as §1

Chain of ELF1 (P32519 whole entry): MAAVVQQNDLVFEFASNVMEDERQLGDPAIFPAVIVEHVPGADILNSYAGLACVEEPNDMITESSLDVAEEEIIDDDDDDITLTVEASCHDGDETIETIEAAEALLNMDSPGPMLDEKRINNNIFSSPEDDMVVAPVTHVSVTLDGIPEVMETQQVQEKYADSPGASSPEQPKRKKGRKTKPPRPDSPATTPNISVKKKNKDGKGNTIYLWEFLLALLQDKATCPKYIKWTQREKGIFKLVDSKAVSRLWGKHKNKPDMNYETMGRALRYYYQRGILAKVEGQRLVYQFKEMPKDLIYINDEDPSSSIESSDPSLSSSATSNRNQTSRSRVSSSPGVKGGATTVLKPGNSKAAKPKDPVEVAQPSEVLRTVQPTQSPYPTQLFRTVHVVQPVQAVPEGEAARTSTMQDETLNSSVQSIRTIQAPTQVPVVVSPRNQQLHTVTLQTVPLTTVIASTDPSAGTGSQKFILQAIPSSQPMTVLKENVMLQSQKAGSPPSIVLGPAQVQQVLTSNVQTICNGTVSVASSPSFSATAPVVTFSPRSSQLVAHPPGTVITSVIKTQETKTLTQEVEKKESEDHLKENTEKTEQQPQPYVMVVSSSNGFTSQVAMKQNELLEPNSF
Chain of ETV5 (P41161 whole entry): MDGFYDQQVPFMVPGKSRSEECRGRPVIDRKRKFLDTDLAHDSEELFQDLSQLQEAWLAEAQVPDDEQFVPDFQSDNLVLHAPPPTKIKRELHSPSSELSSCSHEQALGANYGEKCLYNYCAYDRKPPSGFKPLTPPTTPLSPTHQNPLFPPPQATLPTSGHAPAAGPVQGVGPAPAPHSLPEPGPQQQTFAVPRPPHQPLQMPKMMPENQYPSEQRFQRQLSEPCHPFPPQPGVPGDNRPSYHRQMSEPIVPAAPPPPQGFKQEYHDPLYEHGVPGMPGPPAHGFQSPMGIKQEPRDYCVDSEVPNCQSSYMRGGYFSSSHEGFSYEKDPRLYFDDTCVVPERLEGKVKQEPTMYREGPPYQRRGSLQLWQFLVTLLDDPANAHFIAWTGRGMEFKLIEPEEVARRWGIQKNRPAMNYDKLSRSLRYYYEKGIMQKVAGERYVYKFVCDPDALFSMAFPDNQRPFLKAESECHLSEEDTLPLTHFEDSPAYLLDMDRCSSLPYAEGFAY
Chain of HSF1 (Q00613 whole entry): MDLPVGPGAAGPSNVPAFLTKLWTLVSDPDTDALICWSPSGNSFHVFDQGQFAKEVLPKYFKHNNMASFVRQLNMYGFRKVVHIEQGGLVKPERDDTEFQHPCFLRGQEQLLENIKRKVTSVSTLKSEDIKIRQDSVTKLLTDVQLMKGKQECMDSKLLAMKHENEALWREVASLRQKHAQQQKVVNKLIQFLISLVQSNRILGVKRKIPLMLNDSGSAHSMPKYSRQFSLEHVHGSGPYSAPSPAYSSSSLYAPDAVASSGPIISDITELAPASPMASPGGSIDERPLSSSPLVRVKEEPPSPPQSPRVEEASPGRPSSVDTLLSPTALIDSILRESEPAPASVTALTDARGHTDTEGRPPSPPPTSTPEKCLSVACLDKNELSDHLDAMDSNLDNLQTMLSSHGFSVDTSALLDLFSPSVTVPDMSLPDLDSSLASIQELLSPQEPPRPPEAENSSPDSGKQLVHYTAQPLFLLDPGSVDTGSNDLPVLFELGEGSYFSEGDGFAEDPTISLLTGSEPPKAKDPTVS
Chain of CRX (O43186 whole entry): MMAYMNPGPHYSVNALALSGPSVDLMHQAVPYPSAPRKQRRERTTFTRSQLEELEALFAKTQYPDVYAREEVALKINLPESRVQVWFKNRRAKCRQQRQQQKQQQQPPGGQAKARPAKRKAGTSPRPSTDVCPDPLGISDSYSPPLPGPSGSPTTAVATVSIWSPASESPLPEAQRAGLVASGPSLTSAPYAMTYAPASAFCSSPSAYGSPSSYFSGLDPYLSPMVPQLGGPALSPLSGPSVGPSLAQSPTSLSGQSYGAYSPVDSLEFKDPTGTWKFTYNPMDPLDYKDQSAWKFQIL
Chain of ETV1 (P50549 whole entry): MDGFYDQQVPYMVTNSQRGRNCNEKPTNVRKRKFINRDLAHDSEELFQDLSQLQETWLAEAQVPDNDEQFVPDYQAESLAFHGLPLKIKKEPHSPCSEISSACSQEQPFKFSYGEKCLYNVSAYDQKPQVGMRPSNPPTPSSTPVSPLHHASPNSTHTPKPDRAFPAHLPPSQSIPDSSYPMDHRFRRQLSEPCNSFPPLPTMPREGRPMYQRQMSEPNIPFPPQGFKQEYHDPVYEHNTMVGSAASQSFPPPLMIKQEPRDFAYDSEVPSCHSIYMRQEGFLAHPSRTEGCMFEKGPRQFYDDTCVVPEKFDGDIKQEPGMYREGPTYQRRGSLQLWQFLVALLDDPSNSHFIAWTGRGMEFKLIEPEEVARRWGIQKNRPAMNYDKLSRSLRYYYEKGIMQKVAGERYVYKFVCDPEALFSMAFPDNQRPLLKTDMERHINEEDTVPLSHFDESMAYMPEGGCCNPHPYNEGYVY
Chain of SPIB (Q01892 whole entry): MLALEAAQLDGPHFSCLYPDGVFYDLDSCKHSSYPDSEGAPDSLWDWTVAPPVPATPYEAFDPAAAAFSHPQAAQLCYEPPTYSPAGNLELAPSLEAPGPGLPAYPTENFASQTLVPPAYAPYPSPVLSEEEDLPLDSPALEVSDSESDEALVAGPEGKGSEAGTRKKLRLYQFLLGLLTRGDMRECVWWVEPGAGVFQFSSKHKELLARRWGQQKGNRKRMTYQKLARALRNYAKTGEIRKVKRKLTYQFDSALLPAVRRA
Chain of ELF4 (Q99607 whole entry): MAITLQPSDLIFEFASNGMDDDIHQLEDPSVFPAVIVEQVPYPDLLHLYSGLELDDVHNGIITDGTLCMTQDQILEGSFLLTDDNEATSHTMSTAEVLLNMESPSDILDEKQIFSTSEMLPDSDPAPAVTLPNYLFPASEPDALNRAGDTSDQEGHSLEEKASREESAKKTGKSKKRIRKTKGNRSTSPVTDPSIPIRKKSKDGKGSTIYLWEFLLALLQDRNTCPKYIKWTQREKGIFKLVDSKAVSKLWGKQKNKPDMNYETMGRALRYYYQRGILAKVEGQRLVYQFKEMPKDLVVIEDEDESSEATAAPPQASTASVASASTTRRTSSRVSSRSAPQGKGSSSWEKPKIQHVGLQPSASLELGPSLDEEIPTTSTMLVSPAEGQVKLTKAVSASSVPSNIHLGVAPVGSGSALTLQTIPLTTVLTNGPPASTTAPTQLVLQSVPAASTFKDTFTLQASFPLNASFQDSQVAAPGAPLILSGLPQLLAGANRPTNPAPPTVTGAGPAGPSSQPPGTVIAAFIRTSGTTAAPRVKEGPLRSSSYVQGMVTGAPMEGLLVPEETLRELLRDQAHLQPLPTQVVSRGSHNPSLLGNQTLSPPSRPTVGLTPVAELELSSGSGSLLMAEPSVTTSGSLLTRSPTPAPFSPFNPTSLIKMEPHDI

Question: What does the source list for AACCAT?
Answer: binding signal (FLI1): 1.14 fold enrichment (6-mer frequency, TF over GST control); binding signal (ELK1): 1.17 fold enrichment (6-mer frequency, TF over GST control); binding signal (GABPA): 1.16 fold enrichment (6-mer frequency, TF over GST control); binding signal (ERG): 1.2 fold enrichment (6-mer frequency, TF over GST control); binding signal (ELF1): 1.18 fold enrichment (6-mer frequency, TF over GST control); binding signal (EHF): 1.22 fold enrichment (6-mer frequency, TF over GST control); binding signal (SPI1): 1.12 fold enrichment (6-mer frequency, TF over GST control); binding signal (SPIB): 1.12 fold enrichment (6-mer frequency, TF over GST control); binding signal (ELK3): 1.28 fold enrichment (6-mer frequency, TF over GST control); binding signal (FEV): 1.15 fold enrichment (6-mer frequency, TF over GST control); binding signal (ETV5): 1.15 fold enrichment (6-mer frequency, TF over GST control); binding signal (HSF1): 1.15 fold enrichment (6-mer frequency, TF over GST control); binding signal (ELF4): 1.15 fold enrichment (6-mer frequency, TF over GST control); binding signal (ELK4): 1.21 fold enrichment (6-mer frequency, TF over GST control); binding signal (ETV2): 1.2 fold enrichment (6-mer frequency, TF over GST control); binding signal (ELF3): 1.1 fold enrichment (6-mer frequency, TF over GST control); binding signal (CRX): 1.05 fold enrichment (6-mer frequency, TF over GST control); binding signal (ETV1): 1.06 fold enrichment (6-mer frequency, TF over GST control)
